Shown are actives, neighbours in structure and some others; about 19% of the full set was active somewhere.
IL1B secr inh: qHTS for Inhibitors of Inflammasome Signaling: IL-1-beta AlphaLISA Primary Screen. THP-1 LPS/ATP IL-1B secretion, AlphaLISA, 16 h; hits give low values. activity change, % at 57.5 µM. actives 4.7% (n = 360,000); in the data active = activity change below about -50%; inconclusive = mostly about -30% to -49%; note: % is set by controls: 0 for no effect and ±100 for the full control effect
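Secreted IL-1B measured by AlphaLISA bead assay after 16 h compound exposure of THP-1 cells; compounds (final up to 57.5 uM) added 1 h before LPS (250 ng/mL) and ATP (1.25 mM) stimulation; lower signal means less secretion.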
TDP1 inh: qHTS Assay for Inhibitors of Tyrosyl-DNA Phosphodiesterase (TDP1). Potency, µM (highest dose often 130 µM), for the others: top-dose activity change, negative = inhibition, actives largely listed as inhibitors. actives 0.28% (n = 350,000). recombinant TDP1, AlphaScreen DNA substrate cleavage; note: potency is the fitted concentration of half-maximal effect; % is set by controls: 0 for no effect and ±100 for the full control effect; nearly all actives have a fitted effect of over 40% in size
Target sequence (Q9NUW8 whole entry, looked up): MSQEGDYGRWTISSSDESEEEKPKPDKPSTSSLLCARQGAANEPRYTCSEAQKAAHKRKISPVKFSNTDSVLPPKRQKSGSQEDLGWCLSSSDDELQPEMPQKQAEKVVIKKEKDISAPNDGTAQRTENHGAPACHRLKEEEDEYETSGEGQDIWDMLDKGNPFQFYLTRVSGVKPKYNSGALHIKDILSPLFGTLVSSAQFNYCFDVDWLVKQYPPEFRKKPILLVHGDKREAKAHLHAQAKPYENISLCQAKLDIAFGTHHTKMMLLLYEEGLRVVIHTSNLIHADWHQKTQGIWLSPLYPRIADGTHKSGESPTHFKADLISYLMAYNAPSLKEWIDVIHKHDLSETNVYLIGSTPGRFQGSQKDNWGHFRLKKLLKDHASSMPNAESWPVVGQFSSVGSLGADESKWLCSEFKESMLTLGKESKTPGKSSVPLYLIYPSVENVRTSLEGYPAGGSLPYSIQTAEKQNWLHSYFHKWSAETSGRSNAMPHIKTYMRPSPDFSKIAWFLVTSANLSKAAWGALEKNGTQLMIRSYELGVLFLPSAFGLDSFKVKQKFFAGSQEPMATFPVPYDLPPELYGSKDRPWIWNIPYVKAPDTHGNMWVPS
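AlphaScreen read-out: signal falls as enzyme removes the 3' tyrosine-FITC from a 5'-biotinylated DNA oligo (15 nM, 5 min, RT). Enzyme was E. coli-made recombinant Tdp1 at 1 nM, exposed to compound for 15 min beforehand; beads 10 ug/ml, 10 min.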
HepG2 viability: qHTS for Inhibitors of TGF-b: Cytotox Counterscreen | HepG2 CAGA-GFP viability, ATP luminescence, 18 h | Potency, µM (titrated, usually from 46.1 µM), for inactives: top-dose activity change, negative = cytotoxicity, most hits filed as cytotoxic | actives 0.76% (n = 410,000); note: potency is the fitted concentration of half-maximal effect
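HepG2 CAGA-GFP cells (1000/well, DMEM with 1% FBS) received compound, then TGF-beta at 500 pg/mL final, and were incubated 18 hours at 37 degrees C. Viability was read by CellTiter-Glo luminescence. Media-only wells were set as complete cell-killing and DMSO as no toxicity.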
TGFb SMAD3 inh: qHTS for Inhibitors of TGF-b | HepG2 CAGA-GFP TGF-b/SMAD3 reporter, GFP fluorescence, 18 h; TGF-beta stimulated, 500 pg/mL final | Potency, µM (highest dose often 46.1 µM), for inactives: top-dose activity, negative = inhibition, actives largely listed as inhibitors | actives 1.2% (n = 410,000); note: potency is the fitted concentration of half-maximal effect; % is set by controls: 0 for no effect and ±100 for the full control effect; nearly all actives have a fitted effect of over 65% in size
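HEPG2 CAGA-GFP reporter cells (1000/well, DMEM with 1% FBS) received compounds, then recombinant TGF-beta at 500 pg/mL final for 18 hours at 37 degrees C. Per-cell GFP summed per well was normalised to unstimulated and stimulated DMSO controls before curve fitting.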
DT40 TDP1 CPT: qHTS for Inhibitors of human tyrosyl-DNA phosphodiesterase 1 (TDP1): qHTS in cells in presence of CPT | chicken DT40 Tdp1-/-;hTDP1 cells + 20 nM CPT, ATP luminescence, 48 h | Potency, µM (highest dose often 46.2 µM), for the others: top-dose activity change, negative = growth inhibition, usual class: inhibitors | actives 12% (n = 420,000); note: potency is the fitted concentration of half-maximal effect; % is set by controls: 0 for no effect and ±100 for the full control effect; nearly all actives have a fitted effect of over 55% in size
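Cell growth measured by CellTiter-Glo luminescence after a minimum 48 h, 37 C compound exposure with 20 nM CPT in Tdp1-knockout DT40 cells stably expressing hTDP1, seeded 400/well; qHTS titration format.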
DT40 TDP1 no CPT: qHTS for Inhibitors of human tyrosyl-DNA phosphodiesterase 1 (TDP1): qHTS in cells in absence of CPT | DT40 Tdp1-/- hTDP1 cells, no CPT, ATP luminescence, 48 h | Potency, µM (doses to about 46.2 µM), without a hit: at the top dose activity change, negative = growth inhibition, usual class: inhibitors | actives 15% (n = 420,000); note: potency is the fitted concentration of half-maximal effect; % is set by controls: 0 for no effect and ±100 for the full control effect; nearly all actives have a fitted effect of over 55% in size
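Compound effects on proliferation are scored in DT40 Tdp1-/-;hTDP1 cells in the absence of CPT. ATP levels (CellTiter-Glo luminescence) are recorded after a ≥48 hr, 37 °C incubation.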
* = called active by the depositor; ? = inconclusive; / = no result given; [ ] = another dose, or the depositor's remark. Unless noted, calls come from the whole dose curve; as a rule, active = well fitted curve in the direction sought with a large enough effect; inconclusive = small, poorly fitted or top-dose-only effect, or another doubt; inactive = no such curve, though single readings can be large; an effect the other way counts as inactive or inconclusive.

SMILES | IL1B secr inh | TDP1 inh | HepG2 viability | TGFb SMAD3 inh | DT40 TDP1 CPT | DT40 TDP1 no CPT
CCOC(=O)c1ccc(OS(=O)(=O)c2ccccc2)c(OC)c1 | 8 | -1% | 39% | 9% | 21µM* | ?
COc1ccc2nc(NN=C(C)c3ccccn3)cc(C)c2c1 | -102* | / | -55% | 1.1µM* | 1.6µM* | 2.9µM*
O=C(NCCC(=O)N(CCc1ccccc1)Cc1ccccc1)c1ccccc1Cl | -19 | -14% | -2% | -8% | ? | 23µM*
Cc1cn2c(=O)c(S(=O)(=O)NC(C)c3ccccc3)c(C)nc2s1 (centres undefined) | / | 5% | -8% | 8% | -6% | 5%
CCN1C(=O)[C@H]2[C@@H](c3ccc(-c4cccc(Cl)c4)c(OC)c3)N3CCC[C@@]3(C(=O)OC)[C@H]2C1=O | -51* | 0% | -6% | ? | 13µM* | 9.2µM*
CN1CCN(C(=O)C2=C[C@@H](c3ccc(Br)cc3)C[C@@H](OCc3ccc(CO)cc3)O2)CC1 | -7 | 3% | -13% | 0% | ? | ?
Cc1ccc(CC(=O)NCCC(=O)O)cc1 | 6 | 5% | 1% | -1% | 2% | 17%
CCn1nc(C)cc1C(=O)N1CCC2(CC1)c1ccccc1[C@@H](NC(=O)c1cccnc1)[C@@H]2O | / | / | / | / | 0%[9.04 µM] | -8%
CCOc1ccccc1N1CCN(C(=O)c2cc(-c3cc(OC)ccc3OC)nc3ccccc23)CC1 | ? | 7% | -32% | -5% | 23µM* | 13µM*
NCCC(=O)N[C@H](Cc1cnc[nH]1)C(=O)O | / | 12%[56.1 µM] | / | / | 9% | -3%
Cc1cc(C)n(-c2nc3ccccc3nc2N2CCN(c3cccc(C)c3C)CC2)n1 | / | 0% | 2% | -10% | -4% | -5%
COC(=O)C1=C(C#N)NC(C)=C(C(=O)OC(C)C)C1c1cccc([N+](=O)[O-])c1 (centres undefined) | / | / | / | / | 30µM* | 19µM*
CCCSc1ncc(Cl)c(C(=O)Nc2c(C(=O)c3ccc(C)cc3)oc3ccccc23)n1 | / | 6% | 5% | / | -3% | 0%
O=C(c1ccc(Cn2cc(Br)cn2)cc1)N1CCN(c2ccccc2)CC1 | -11 | 3% | 0% | ? | 15µM* | 16µM*
C/C(=N\NC(=O)COc1ccccc1)c1ccc(O)cc1 | -9 | 6% | 4% | 6% | -6% | -14%
COC(=O)c1ccccc1NC(=O)c1sc2nc(C)cc(C)c2c1NC(=O)c1ccccc1Cl | / | 1% | 1% | 7% | / | /
Cc1cc2occ(CC(=O)N(CC(C)C)c3c(N)n(Cc4ccccc4)c(=O)[nH]c3=O)c2cc1C | -23 | / | 0% | -2% | -27% | ?
COc1ccc(CN2CCn3ncc(C(=O)Nc4cc(C)cc(C)c4)c3C2=O)cc1 | -4 | 3% | 4% | -11% | 5.8µM* | ?
Cc1onc(-c2ccccc2)c1C(=O)NC1CCCCC1C (centres undefined) | 8 | / | 1% | 5% | ? | -14%
CCc1nc2nc(C)cc(Nc3ccc(OC)cc3)n2n1 | / | 5% | -12% | -38% | ? | -6%
CCOCCCNC(=O)Cn1ncc2c([nH]c3ccc(C)cc32)c1=O | / | 1% | -23% | / | ? | -27%
COc1ccccc1C(=O)N1CCCC(c2nc(SCCN3CCOCC3)ncc2C)C1 (centres undefined) | / | / | / | / | -10%[9.04 µM] | ?
O=[N+]([O-])c1ccc(/C=[N+](\[O-])[C@@H]2CCCC[C@@H]2/[N+]([O-])=C/c2ccc([N+](=O)[O-])o2)o1 | -92* | / | -53% | 7.1µM* | 7.3µM* | 10µM*
COc1cc(CNc2ccc3[nH]c(=O)[nH]c3c2)ccc1OCC(=O)NC(C)(C)C | -16 | 7% | 4% | -9% | ? | ?
CCN(CC)S(=O)(=O)c1cc(C(=O)Nc2cccnc2)ccc1Cl | 13 | -9% | 3% | -4% | -21% | -14%
SMILES | IL1B secr inh | TDP1 inh | HepG2 viability | TGFb SMAD3 inh | DT40 TDP1 CPT | DT40 TDP1 no CPT
Cc1cc(NS(=O)(=O)c2cn(C)c(C)n2)ccc1Br | / | 4% | 1% | 15% | ? | -11%
CCN(c1ccccc1)S(=O)(=O)c1ccc2[nH]cc(C(=O)N3CCOCC3)c(=O)c2c1 | 7 | 50µM* | -1% | 2% | 0% | -14%
COc1ccc(-c2cc(NC=O)c3ncc(-c4ccc(OC)c(OC)c4)n3c2)cc1 | -11 | / | 5% | ? | 0.73µM* | 1µM*
OCC1CCN(Cc2cn(Cc3ccccc3)nc2-c2cc3ccccc3o2)CC1 | -56* | 5% | 6% | 4% | ? | ?
COc1ccc2c(c1)-c1nc(-n3ncc(C(=O)N(C)C(C)c4ccon4)c3C3CC3)ncc1CC2 (centres undefined) | / | / | / | / | -20%[9.04 µM] | ?
COc1ccccc1OCCNC(=O)c1cccc(S(=O)(=O)N2CCN(Cc3ccccc3)CC2)c1 | -23 | 3% | -3% | ? | 18µM* | ?
O=C(CCCCn1c(=O)[nH]c2ccccc2c1=O)N1CCN(c2cccc(C(F)(F)F)c2)CC1 | -27 | 4% | -28% | -8% | 16µM* | ?
C/C(=N\Nc1ccc(F)cc1F)c1ccc(F)cc1 | / | 12% | / | / | / | /
COCCOc1ccc(C(F)(F)F)cc1NC(=O)COC(=O)Cc1c[nH]c2ccccc12 | -3 | 1% | -22% | 0% | -23% | 2%
CCOC(=O)C1(C)CCCN(C(=O)c2ccc(-c3ccccc3)cc2)C1 (centres undefined) | 5 | / | -37% | 4% | ? | 16µM*
O=C(OCc1cn(Cc2ccccc2)nn1)c1ccccc1 | 23 | -1% | -4% | 0% | -3% | -3%
O=C1/C(=C\c2cc(Br)cc(Br)c2O)SC(=S)N1Cc1ccccc1 | -9 | / | 7% | ? | 13µM* | 15µM*

Compound activity from PubChem BioAssay.
